# TIM10 inh: TIM10 yeast growth inhibition; S. cerevisiae TIM10 strain growth, BacTiter-Glo luminescence, 24 h; inhibition, % at 10 µM; actives 1.4% (n = 330,000);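 active means inhibition of 40% or more at the single tested concentration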;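 further: wild-type TIM10 isogenic control strain grown at permissive 25 °C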
# Beta2AR agonist: activates human beta-2 adrenergic receptor causing internalization | P07550 | Am2.2-beta2AR cells, FAP receptor internalization, flow cytometry | response, % (test concentration not listed) | actives 0.43% (n = 340,000);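 active means response above a set limit, near 3 SD of response in nonfluorescent compounds, cut at about 42% in these data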
# Target sequence (P07550 whole entry, looked up): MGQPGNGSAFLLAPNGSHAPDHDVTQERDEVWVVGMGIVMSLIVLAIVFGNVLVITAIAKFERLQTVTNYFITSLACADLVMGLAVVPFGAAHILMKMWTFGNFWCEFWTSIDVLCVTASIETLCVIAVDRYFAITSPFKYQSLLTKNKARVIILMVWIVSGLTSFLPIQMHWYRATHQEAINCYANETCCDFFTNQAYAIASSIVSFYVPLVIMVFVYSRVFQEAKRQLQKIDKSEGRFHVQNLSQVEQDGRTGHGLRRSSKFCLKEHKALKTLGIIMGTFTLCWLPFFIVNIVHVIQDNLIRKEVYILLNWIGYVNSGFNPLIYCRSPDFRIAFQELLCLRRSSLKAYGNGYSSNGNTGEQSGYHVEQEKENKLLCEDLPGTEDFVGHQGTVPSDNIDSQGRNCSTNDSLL
# tim23-1 inh: growth inhibitors of tim23-1 mutant yeast | AID 463212 | inhibition, % at 20 µM | S. cerevisiae tim23-1 growth, BacTiter-Glo luminescence, 24 h | actives 1.3% (n = 330,000);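 active means growth inhibition of the mutant yeast at or above 50%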;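 further: temperature-sensitive mutant grown at 25 °C; plate controls were DMSO-treated mutant yeast for no effect and medium wells lacking yeast for full effect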
# tim10-1 inh: inhibits growth of tim10-1 mutant yeast | S. cerevisiae tim10-1 ts strain growth, BacTiter-Glo, 24 h | inhibition, % at 20 µM | actives 2.2% (n = 330,000) | AID 463190;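 active means inhibition of at least 40%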;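 further: mutant grown at 25 °C; 0% = DMSO wells with yeast and 100% = wells holding no yeast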
# PfHsp90 yeast 2: growth inhibition of yeast expressing Plasmodium Hsp90. S. cerevisiae expressing PfHsp90, BacTiter-Glo ATP, 48 h; yeast lacking PDR1 and PDR3 efflux regulators. inhibition, % at 9.4 µM. actives 0.32% (n = 310,000);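 active means every replicate shows inhibition above about 80%, whatever the replicate mean, limit read from the data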;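 further: 0% = DMSO neutral controls and 100% = 20 µM radicicol positive controls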
# Beta2AR ag CP1: agonists of human beta-2 adrenergic receptor; shares compounds with Beta2AR agonist; Am2.2-beta2AR cells, FAP surface receptor, flow cytometry; active compounds read low; percent response (surface receptor), % at 10 µM; actives 25% (n = 1,100); AID 540358;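 active means surface receptor percent response at or below 58%, roughly 3 SD from nonfluorescent compounds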
# B2AR FAP counter: fluorescence artifact in beta-2AR agonist FAP counterscreen. shares compounds with Beta2AR agonist. 1,100 tested, under 10 active. Am2.2 cells, FAP fluorogen flow cytometry; active compounds read low. calls only at 10 µM;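 active means percent response below a set limit in fluorescence channel 1 and below 50% in channel 8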
# Active calls of the source: *; i = inactive; . = no result shown; + = active, no number; ! = not confirmed by another sample. Sampled rows, rich in hits. Any-hit rate of the full collection: about 3.8%.
SMILES,TIM10 inh,Beta2AR agonist,tim23-1 inh,tim10-1 inh,PfHsp90 yeast 2,Beta2AR ag CP1,B2AR FAP counter
CCOc1ccc(S(=O)(=O)N2CCC(C(=O)Nc3ccc(C)c(S(=O)(=O)N4CCOCC4)c3)CC2)cc1,.,12,.,.,0,.,.
Cc1nnc2ccc(-c3ccc(NC(=O)c4cccnc4Cl)cc3)nn12,17,-3,-5,-3,8,.,.
C/C(=N\NC(=O)c1nnn(-c2nonc2N)c1-c1ccccc1)c1cccnc1,-2,-14,-8,-18,0,.,.
CCCCN(CCCC)c1nc(OC)nc(-n2nnc(C(C)=O)c2C)n1,-26,73*,-2,20,-11,25*,i
OCCN1CCN(c2nc(NCc3ccco3)c3ccccc3n2)CC1,-57,-6,0,-42,6,.,.
Cc1c(C(=O)N/N=C/c2cccnc2)nnn1-c1nonc1N,-5,-6,14,8,-10,.,.
COCCn1c(SCc2nnc(-c3ccccc3)o2)nc2sc3c(c2c1=O)CCC3,.,121*,.,.,26,130,i
Cc1cc(C)n2nc(C(=O)Nc3cccc(S(=O)(=O)N(C)c4ccccc4)c3)nc2n1,-14,75*,3,8,-59,12*,i
COc1cc2c(cc1OC(C)=O)CCCCC2=O,.,-4,.,.,7,.,.
C[C@]12CC[C@H](O)CC1=CCC1C2CC[C@@]2(C)C1CC[C@@H]2NC(=O)[C@@H](N)Cc1cnc[nH]1 (some centres undefined),.,7,.,.,21,.,.
Cc1cc2[nH]c(=O)c(=O)[nH]c2cc1S(=O)(=O)Nc1cccc(C)c1C,4,2,-10,-3,2,.,.
CCc1ccc(-c2cc(C(=O)N/N=C/c3c[nH]c4ccccc34)[nH]n2)cc1,19,-1,7,9,35,.,.
Cc1nc2ccc(Cl)cc2c(-c2ccccc2Cl)c1CC(=O)O,6,46*,13,-1,-16,93,i
Cc1cc(C)c(NC(=O)CC(=O)c2ccccc2)c(Cl)c1,4,-2,27,29,-2,.,.
Oc1ccccc1Nc1nc(NCC2CCCO2)c2ccccc2n1 (centres undefined),-62,47*,-104,-15,0,8.6*,+
CCN(c1ccc2c(c1)OCO2)S(=O)(=O)c1cc(Br)cc2c1N(C(C)=O)CC2,-2,80*,8,4,-11,47*,i
N#Cc1c(NC(=O)CSc2ncccn2)oc(-c2ccccc2)c1-c1ccccc1,10,49*,9,8,-45,117,i
O=C(COC(=O)/C=C/c1ccco1)NCCN1C(=O)CSC1=O,.,-8,.,.,3,.,.
C#CCOCCOCCOCCNc1nc(N2CCN(C(=O)CCCCCCCCCCNC(=O)[C@@H](CCSC)n3cc(CCO)nn3)CC2)nc(N2CCN(C(=O)CCCCCCCCCCNC(=O)[C@H]([C@@H](C)CC)n3cc(CCCCCN)nn3)CC2)n1,9,.,22,18,.,.,.
CCCCn1c(=N)n(CC(=O)c2ccc(Br)s2)c2ccccc21,1,82*,3,-6,-10,0.9*,i
O=C1NCN(c2ccccc2)C12CCN(CCCC(c1ccc(F)cc1)c1ccc(F)cc1)CC2,25,49*,10,0,0,82,i
O=c1c2ccccc2sc2nc(C3CCCCC3)n(Cc3ccco3)c(=O)c12,.,-7,.,.,7,.,.
COc1ccc(C(=O)/C=C2\Sc3ccccc3N2C)cc1,11,-8,40,13,10,.,.
O=C(Nc1ccc2c(c1)OCO2)C(c1ccc(Cl)cc1)N1CCC2(CC1)OCCO2 (centres undefined),32,18,23,16,-15,.,.
O=C(O)C(Cc1cccs1)c1cccs1 (centres undefined),.,4,.,.,-1,.,.
SMILES,TIM10 inh,Beta2AR agonist,tim23-1 inh,tim10-1 inh,PfHsp90 yeast 2,Beta2AR ag CP1,B2AR FAP counter
O=C(/C=C/c1ccc(Cl)cc1)N1CCOCC1,2,12,21,18,33,.,.
CCCOc1ccc(N2C(=O)CC(SCC(N)C(=O)OCC)C2=O)cc1 (centres undefined),4,-7,3,5,11,.,.
OCCOCCN1CCN(C2=Nc3ccccc3Sc3ccccc32)CC1,3,5,7,2,5,.,.
CC(=O)Nc1ccc(S(=O)(=O)N2CCC(C(=O)c3ccc(Cl)cc3)CC2)cc1,8,-16,30,31,-9,.,.
CC(Oc1ccc(Cl)cc1Cl)c1nc(-c2ccc(NC(=O)c3ccccn3)cc2)no1 (centres undefined),12,82*,0,18,2,9.7*,i
Cc1ccc(NC(=O)c2cccc(C(F)(F)F)c2)cc1NC(=O)c1[nH]cnc1C(N)=O,-5,-2,11,8,-16,.,.
CC(=O)Nc1ccc(NC(=O)CC2(CC(=O)N3CCOCC3)CCCC2)cc1,-3,2,-7,3,15,.,.
Cc1ccc2c(c1)c1c(n2CC(O)CNC2CCCCC2)CCCC1 (centres undefined),10,53*,-4,13,25,112,i
CC(=O)N1CCN=C1SCc1cccc(C)c1,7,-13,-1,8,1,.,.
O=C(O)/C=C/c1ccc([N+](=O)[O-])o1,0,16,4,-1,10,.,.
Cc1noc(C)c1S(=O)(=O)N1CCCC(C(=O)N2CCC(C)CC2)C1 (centres undefined),-1,49*,16,25,-23,120,i
Cc1ccc(C(=O)c2cc([N+](=O)[O-])ccc2N2CCCCC2)c(C)c1,19,61*,35,30,-87,41*,i
CC(C)Oc1ccc(CN2CCC(n3nccc3NC(=O)C3CC3)CC2)cc1,-7,3,3,-2,11,.,.
O=C(CCCCCNc1nc(=S)[nH]c2ccccc12)NCCc1ccc(Cl)cc1,3,55*,-28,-19,-17,109,i
O=C(Nc1cccc(C(=O)N2CCOCC2)c1)C1CCCC1,.,-2,.,.,9,.,.
O=C(NCCCN1CCN(CCCNC(=O)c2ccc3c(c2)OCO3)CC1)c1ccc2c(c1)OCO2,-13,-1,6,0,.,103,i
Cc1ccc(-n2ncc(C(=O)Nc3cc(Cl)cc(Cl)c3)c2C2CCNCC2)cc1C,.,56*,.,.,.,76,i
Cc1cccc(CCNC(=O)c2oc3c(C)c(C)ccc3c2C)n1,25,-2,46,31,19,.,.
CC(=O)N1CCc2cc(C(=O)CN3CCN(c4cccc(Cl)c4)CC3)ccc21,6,57*,16,7,-5,9.1*,i
CCCN(CCC)S(=O)(=O)c1ccc(C(=O)Nc2ccc(S(=O)(=O)Nc3nnc(CC)s3)cc2)cc1,7,5,2,4,-4,.,.
